# In the library only some 19% were active in any assay of this set; here they are far more common.
# HT1080-NT tox – kills 2HG-producing HT-1080-NT fibrosarcoma cells; HT-1080-NT fibrosarcoma viability, CellTiter-Glo ATP luminescence, 48 h; 360,000 tested, 1.6% active; Potency, µM (highest dose often 46.1 µM), for inactives: at the top dose activity, negative = less viability, usual class: cytotoxic;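 further: NT is the 2HG producing partner of a matched IDH1 knockdown line; potency means the concentration at half of the fitted maximal effect; 0% = DMSO-treated cells and -100% = media-only wells without cells; nearly all actives have a fitted effect of over 55% in size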
#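 HT-1080-NT fibrosarcoma cells (2HG-overproducing), 750 cells/well in RPMI with 5% FBS, dosed after 2 h and incubated 48 h at 37C. CellTiter-Glo luminescence normalized to DMSO and no-cell wells; concentration-response curves fitted and classed.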
# HT1080 IDH1KD tx – HT-1080 IDH1 knockdown cell toxicity (counter line); Potency, µM (top dose mostly 46.1 µM), for inactives: top-dose activity, negative = toxicity, usual class: cytotoxic; HT-1080 IDH1 knockdown viability, ATP luminescence, 48 h; 360,000 tested, 2% active;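 further: potency means the concentration at half of the fitted maximal effect; 0% = DMSO wells and -100% = cell-free medium wells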
#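 CellTiter-Glo luminescence after 48 h compound exposure at 37 degrees C of IDH1-knockdown HT-1080 cells in 5% FBS RPMI. %Activity scaled between DMSO wells and cell-free media wells, with curves fitted and assigned curve classes.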
# TDP1 cell CPT – DT40-hTDP1 cell growth loss with CPT | chicken DT40 Tdp1-/-;hTDP1 cells + 20 nM CPT, ATP luminescence, 48 h | Potency, µM (top dose mostly 46.2 µM), for the others: at the highest dose activity change, negative = growth inhibition, hits mostly inhibitors | 420,000 tested, 12% active | AID 686979; further: potency means the concentration at half of the fitted maximal effect; nearly all actives have a fitted effect of over 55% in size
#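 Cell growth measured by CellTiter-Glo luminescence after a minimum 48 h, 37 C compound exposure with 20 nM CPT in Tdp1-knockout DT40 cells stably expressing hTDP1, seeded 400/well; qHTS titration format.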
# IL1B secr inh – inhibitors of inflammasome signaling (IL-1 beta secretion); THP-1 LPS/ATP IL-1B secretion, AlphaLISA, 16 h; stronger effect = lower value; activity change, % at 57.5 µM; 360,000 tested, 4.7% active; AID 743279; in the data active means activity change below about -50%; inconclusive means mostly about -30% to -49%
#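 THP-1 cells pretreated 1 hr with compounds (up to 57.5 uM final), then stimulated with LPS (250 ng/mL final) plus ATP (1.25 mM final); secreted IL-1B measured by AlphaLISA after 16 hr, decreased signal indicating inhibition.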
# TDP1 cell noCPT – qHTS for Inhibitors of human tyrosyl-DNA phosphodiesterase 1 (TDP1): qHTS in cells in absence of CPT; DT40 Tdp1-/- hTDP1 cells, no CPT, ATP luminescence, 48 h; Potency, µM (top dose mostly 46.2 µM), for the others: at the top dose activity change, negative = growth inhibition, usual class: inhibitors; 420,000 tested, 15% active; AID 686978, 2013; further: potency means the concentration at half of the fitted maximal effect; nearly all actives have a fitted effect of over 55% in size
#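 Luminescent ATP content (CellTiter-Glo) served as the growth readout. Knockout chicken DT40 cells expressing human TDP1 were exposed to compounds without camptothecin for a minimum 48 hr at 37 °C.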
# Starred values were filed as active, the others as inactive; i = inactive; ? = inconclusive; . = not tested or not shown; [ ] = another dose, or the depositor's remark. Unless noted, the call rests on the fitted dose curve; in most records, active means well fitted curve in the direction sought with a large enough effect; inconclusive means small, poorly fitted or top-dose-only effect, or another doubt; inactive means no such curve, though single readings can be large; an effect the other way counts as inactive or inconclusive. Unless noted, on the % scale 0 is the no-effect control and ±100 the full control effect.
SMILES,HT1080-NT tox,HT1080 IDH1KD tx,TDP1 cell CPT,IL1B secr inh,TDP1 cell noCPT
OCCNCc1ccc(OCc2ccc(Cl)cc2Cl)cc1,?,21µM*,18µM*,-98*,18µM*
CCOC(=O)c1cnc2c(C)cc(C)cc2c1NCCN1CCOCC1,.,.,18µM*,.,16µM*
O=C(CCN(CCO)Cc1ccccc1)Nc1ccc(Br)cc1,?,?,?,0,?
CCOC(=O)c1[nH]c(C)c(CCC(=O)N2CCN(c3cccc(C)c3C)CC2)c1C,.,.,15µM*,.,18µM*
COc1ccc(NC(=O)C2(c3cccs3)CCOCC2)cc1Cl,.,.,-29%,.,?
O=C(Nc1cccc(C(=O)N2CCN(c3cccc(Cl)c3)CC2)c1)c1ccccc1,?,-25%,16µM*,?,26µM*
Cc1cc(C)cc(C(=O)NCC(c2ccc(N(C)C)cc2)N2CCCC2)c1 (stereo unspecified),.,.,15µM*,.,16µM*
O=C(CSc1ncccn1)NCC1Cc2cccc(-c3ncccn3)c2O1 (stereo unspecified),.,.,7%[9.04 µM],.,8%
CCCC(=O)N(c1ccc2oc(-c3ccccc3)c(C(=O)OCC)c2c1)S(=O)(=O)c1ccc(C)cc1,.,.,?,.,5.8µM*
Cc1ccc(OCC(=O)c2cc(C)n(-c3cc(C)on3)c2C)c([N+](=O)[O-])n1,-6%,-4%,10µM*,6,?
CCOC(=O)C1CCN(S(=O)(=O)c2c(C)n[nH]c2C)CC1,10%,1%,2%,32,0%
Fc1cccc2sc(Nc3nc4ccccc4s3)nc12,-12%,-10%,?,0,12µM*
CCCN(CC(=O)Nc1ccccc1C)C(=O)/C=C/c1ccc(S(=O)(=O)N2CCCCCC2)cc1,-10%,-24%,?,-16,21µM*
CCCn1c(-c2ccc(C(=O)OC)cc2)nc2c1c(=O)[nH]c(=O)n2Cc1ccccc1,12%,-2%,12%,45,-14%
Cc1[nH]c(C)c(S(=O)(=O)N2CCN(c3ccccc3F)CC2)c1C(=O)N1CCCCC1,-14%,-11%,?,0,-19%
Cc1ncc2c(c1CNC(=O)c1ccccc1F)CCN(C(=O)c1ccccc1-n1cccn1)C2,.,.,11%[9.04 µM],.,-29%
N#Cc1cccc(NC(=O)Nc2cccs2)c1,-1%,1%,?,-9,16µM*
Cc1ccc(NC(=O)NCCOCCn2c(=O)oc3ccccc32)cc1C,.,.,5.8µM*,.,4.1µM*
C[C@H](c1ccccc1)N1C[C@H](COCc2ccccc2)Oc2cc(N3CCC[C@H]3C(N)=O)ccc2S1(=O)=O,-26%,?,?,-8,16µM*
CC1CCC(NC(=O)c2nn(C)c3c2CSc2ccccc2-3)CC1 (stereo unspecified),13%,16%,?,0,?
Cc1noc(C)c1-c1nccc(-n2ccnc2)n1,.,.,4%,.,-3%
CN(C)CCCN1c2ccc3ccccc3c2Sc2cccc(Cl)c21,-20%,?,?,-96*,?
O=C(Nc1ccc(Oc2ccc(NC(=O)Nc3ccc([N+](=O)[O-])cc3)cc2)cc1)Nc1ccc([N+](=O)[O-])cc1,?,?,2.3µM*,-88*,2.1µM*
CS(=O)(=O)N1CCC(Oc2ccccc2C(=O)NC(C2CC2)C2CC2)CC1,16%,19%,11%,19,-22%
CC(C)(C)n1ncc(Oc2ccccc2[N+](=O)[O-])c(Cl)c1=O,-2%,-6%,?,0,23µM*
SMILES,HT1080-NT tox,HT1080 IDH1KD tx,TDP1 cell CPT,IL1B secr inh,TDP1 cell noCPT
C=CCn1c(=O)c2ccccc2n2c(SCC(=O)/C(C#N)=C(\C)N)nnc12,1%,1%,0%,8,-13%
COCCn1c(SCC(=O)NC(=O)NC2CCCC2)nc2ccccc2c1=O,-10%,-1%,?,-7,?
O=C(NCc1ccccc1)c1cc(C2COCCN2S(=O)(=O)c2ccccc2)on1 (stereo unspecified),?,11%,4%,0,-22%
c1ccc(-c2nc(-c3ccco3)n3ccccc23)cc1,-29%,-22%,10µM*,-92*,?
O=C(N/N=C/c1ccccc1Cl)c1[nH]c2ccc(Br)cc2c1-c1ccccc1,0.52µM*,0.46µM*,1.3µM*,56,0.65µM*
COc1cccc(NC(=O)CNc2cc(S(=O)(=O)N3CCOCC3)ccc2N2CCCC2)c1,0%,6%,?,-1,?
COc1ccc(C(=O)c2c[nH]c(C(=O)N=CN(C)C)c2)cc1,7%,11%,-13%,6,-29%
CCOC(=O)c1c(-c2ccccc2)oc2ccc(OC(C)C(=O)O)cc12 (stereo unspecified),0%,-6%,1%,-11,-12%
COc1ccc(OCC(=O)OCC(=O)Nc2ccc3[nH]c(=O)[nH]c3c2)cc1,9%,9%,-4%,3,9%
c1ccc(NCc2nc3ccccc3n2CCOc2ccccc2)cc1,2%,-6%,?,-11,?
NC(=O)Cn1c(=O)n(-c2ccccc2)c(=O)c2oc3ccccc3c21,?,9%,-9%,-50*,-13%
O=S(=O)(C/C(=C/CO)S(=O)(=O)c1ccccc1)c1ccccc1,7.1µM*,2µM*,0.82µM*,-106*,2.3µM*
CCOc1ccccc1C(=O)NC1CC2CCCC(C1)N2Cc1ccc(C)cc1 (stereo unspecified),-10%,3%,?,2,21µM*
COc1ccc(-c2cc(NC=O)c3ncc(-c4cccc(OC)c4)n3c2)cc1,?,9.2µM*,5.8µM*,89,5.2µM*
C=C(c1ccc2nc(NC(=O)OC)[nH]c2c1)c1cccs1,1µM*,0.73µM*,0.73µM*,46,0.82µM*
COc1ccc(S(=O)(=O)N2CCc3ccccc32)cc1C(=O)Nc1cccnc1,-3%,-16%,6%,98,-14%

# High-throughput results (PubChem)
